Laboratory results as given in PubChem BioAssay (NCI).
This is part of a sample that, as a whole, favours compounds with a hit. Of some 83,000 tested, about 20% had one in any assay.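 Method: cells in 96-well plates; compound added at one concentration; 48 h incubation; percent growth measured; values under 10 scored active.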 Activity calls are given as the source filed them.

Assays:
Assay in all cases: NCI-60 one-dose screen, 48 h (100 = growth as untreated, 0 = no growth, -100 = all killed)
Conditions in all cases: 10 µM unless noted
[1] = system: DU-145 prostate
[2] = system: K-562 leukemia
[3] = system: MALME-3M melanoma
[4] = system: MDA-MB-231 breast
[5] = system: RXF 393 renal
[6] = system: SF-268 CNS
[7] = system: SF-295 CNS
[8] = system: SF-539 CNS
[9] = system: UACC-257 melanoma
[10] = system: M14 melanoma

Measured: growth

Cc1ccc(C(=O)NN2C(=O)/C(=C/C=C/c3ccc([N+](=O)[O-])o3)SC2=S)cc1
active: [1] -100% | [2] 6.34% | [3] -98% | [4] -96.4% | [5] -90% | [6] -86.7% | [7] -87.6% | [8] -96.6% | [9] -81.5% | [10] -70.6%

COc1ccc(-c2ccc(SCC(=O)Nc3ccc(S(N)(=O)=O)cc3Br)nn2)cc1
inactive: [1] 72% | [2] 101% | [3] 89.4% | [4] 85.1% | [5] 89.2% | [6] 17.9% | [7] 60.2% | [8] 42.9% | [9] 87.9% | [10] 101%

COc1cc2c(c(OC)c1OC)C(=O)CC(c1cccc(NC(=O)c3cc([N+](=O)[O-])ccc3Cl)c1)O2 (configuration not stated)
active: [1] 5.58% | [4] 6.08% | [5] -6.08% | [10] 0.0604%
inactive: [2] 19.5% | [3] 51.9% | [6] 42.2% | [7] 49.8% | [8] 22.2% | [9] 39.9%

Cc1ccc(C2=NN(c3nc(-c4cc5ccccc5oc4=O)cs3)C(c3ccc(C)cc3)C2)cc1 (configuration not stated)
inactive: [1] 113% | [2] 101% | [3] 91.6% | [4] 84.4% | [5] 103% | [6] 120% | [7] 99.6% | [8] 93.9% | [9] 112% | [10] 106%

Nc1cccc(SCc2cc3ccccc3[nH]c2=O)c1
active: [2] 9.64%
inactive: [1] 58.7% | [3] 72% | [4] 57.2% | [5] 81.5% | [6] 47.7% | [7] 19.3% | [8] 59.9% | [9] 48.5% | [10] 20.5%

CC1(C)CC[C@]2(C(=O)Nc3ccc(F)cc3)CC[C@]3(C)C(=CCC4[C@@]5(C)C[C@@H](O)[C@H](O)[C@@](C)(CO)C5CC[C@]43C)C2C1 (some centres not stated)
inactive: [1] 59.7% | [2] 18% | [3] 60.7% | [4] 27.8% | [6] 52.6% | [7] 26.1% | [8] 49.7% | [9] 27.7% | [10] 46.6%
active: [5] -6.8%

CCCCSc1nc(Nc2ccc(S(N)(=O)=O)cc2)c(C#N)c(-c2ccc(Cl)cc2)n1
active: [2] 5.58% | [4] -36.1% | [7] 8.15% | [8] -25.2%
inactive: [1] 53% | [3] 22.9% | [5] 16.8% | [6] 69.2% | [9] 76% | [10] 10.6%

Clc1cccc(-c2ccc(OCCCN3CCN(c4ccncc4)CC3)cc2)c1
inactive: [1] 35.2% | [6] 33.1% | [9] 25.1%
active: [2] -50.3% | [3] -87% | [4] -83.4% | [5] -67.1% | [7] -80.8% | [8] -81.2% | [10] -64.8%

CC12CC[C@@H]3[C@]4(C)COC(c5cn[nH]c5-c5cccc(Cl)c5)O[C@@H]4CC[C@@]3(C)[C@@H]1CC(C1=CCOC1=O)O2 (some centres not stated)
inactive: [1] 56.6% | [2] 25% | [3] 40.5% | [4] 36.4% | [5] 18.3% | [6] 45.5% | [7] 35.4% | [8] 58.2% | [9] 43.3% | [10] 25.3%

Brc1ccc(-c2n(Cc3ccc4ccccc4c3)c(-c3ccccc3)c(-c3ccccc3)[n+]2Cc2ccc3ccccc3c2)cc1
active: [1] -100% | [2] 4.96% | [3] -91% | [4] -89.5% | [5] -69.6% | [6] -72.1% | [7] -86.3% | [8] -100% | [9] -89.6% | [10] -90.8%

O=C(Cn1c2c(sc1=O)[C@H]1[C@@H](O)[C@@H](O)[C@H](O)[C@@H]1CS2)N1CCOCC1
inactive: [1] 112% | [2] 106% | [3] 98.8% | [4] 106% | [5] 117% | [6] 97.7% | [7] 105% | [8] 96.8% | [9] 110% | [10] 112%

CC(=O)c1cc(C(=O)c2ccccc2)n2c1ccc1ccccc12
inactive: [1] 128% | [2] 94.4% | [3] 131% | [4] 78.4% | [5] 93.1% | [6] 110% | [7] 106% | [8] 82.5% | [9] 118% | [10] 101%

Nc1nc(-c2ccccc2)c(N=Nc2ccc([N+](=O)[O-])cc2Cl)s1
inactive: [1] 95.4% | [2] 67.3% | [3] 108% | [4] 87.8% | [5] 109% | [6] 90.2% | [7] 92.1% | [8] 96.5% | [9] 61.6% | [10] 92.9%

O=C1c2c(c3c4cc(F)ccc4oc3c3[nH]c4ccc(Br)cc4c23)C(=O)N1O
active: [3] 7.44% | [6] 2.64% | [8] -10.9%
inactive: [1] 24.6% | [2] 40.3% | [4] 66.4% | [5] 29.2% | [7] 20% | [9] 88.5% | [10] 14.3%

CC(=O)OC[C@@]1(C)C2CC[C@]3(C)C(CC=C4C5CC(C)(C)CC[C@]5(C(=O)Nc5ccc(F)cc5)CC[C@]43C)[C@@]2(C)C[C@@H](OC(C)=O)[C@@H]1OC(C)=O (some centres not stated)
inactive: [1] 47.4% | [2] 22.4% | [3] 58.2% | [4] 65.5% | [5] 87.4% | [6] 57.4% | [7] 23.4% | [8] 40.2% | [9] 26.8% | [10] 48.1%

CCOC(=O)c1ccc(Nc2nc(NN)nc(-c3ccc(F)cc3)c2C#N)cc1
inactive: [1] 113% | [2] 32.2% | [3] 98.5% | [4] 76.7% | [5] 142% | [6] 109% | [7] 97.8% | [8] 104% | [9] 103% | [10] 98%

Nc1nc(-c2ccccc2)c(N=Nc2ccc(Cl)cc2[N+](=O)[O-])s1
inactive: [1] 112% | [2] 96.1% | [3] 109% | [4] 95.5% | [5] 106% | [6] 87.7% | [7] 101% | [8] 86.5% | [9] 103% | [10] 98.3%

Cc1ccc(-c2nc(C#N)c(S(=O)(=O)N3CCN(S(=O)(=O)c4ccccc4)CC3)o2)cc1
inactive: [1] 28.8% | [4] 31.4% | [6] 56.5% | [7] 149% | [9] 44.7%
active: [2] -28.1% | [3] -77.4% | [5] -89.2% | [8] -43.4% | [10] -21.3%

CN1CCc2c(sc3ncnc(N/N=C/c4ccc(Cl)cc4Cl)c23)C1
active: [2] -21.5% | [3] -62.4% | [5] -41.8% | [8] -94.6% | [9] -12.3% | [10] -81.4%
inactive: [1] 36.1% | [6] 35.8% | [7] 32.4%

CNC(=O)c1cc(Oc2ccc3nc(NC(=O)Nc4cccc(OC(F)(F)F)c4)sc3c2)ccn1
inactive: [1] 36.8% | [2] 47.1% | [6] 11.8% | [9] 47.9% | [10] 44.8%
active: [3] -25.2% | [5] -40.1% | [7] -18.9% | [8] -57.8%

CC(C)c1ccc2c(N)c(C(=O)Nc3cccc(C(F)(F)F)c3)sc2n1
active: [2] 8.51%
inactive: [1] 73.4% | [3] 80.3% | [5] 42.1% | [6] 94.2% | [7] 64.9% | [8] 66.6% | [9] 90.1% | [10] 32.8%

CNC(=O)c1cccc(NC(=O)c2ccc3c(c2)nnn3/C(C#N)=C/c2ccccn2)c1
inactive: [1] 21.7% | [6] 24.4% | [7] 84.3%
active: [2] 0.0446% | [3] -97% | [5] -97.9% | [8] -72.8% | [9] -67.2% | [10] -73.6%

O=C(O)c1cccc(-c2ccc(/C=N/NC(=O)c3[nH]c4ccc(Br)cc4c3-c3ccccc3)s2)c1
active: [5] -2.3%
inactive: [1] 55.6% | [2] 19.8% | [3] 57.9% | [6] 39% | [7] 15.6% | [8] 16.1% | [9] 85.5% | [10] 47.9%

CC(=O)Oc1ccccc1C(=O)[Se]C(=NC1CCCCC1)NC1CCCCC1
active: [1] -80% | [2] 3.88% | [3] -91.8% | [5] -99.7% | [6] 8.57% | [7] -78.9% | [8] -98.7% | [9] -89.9% | [10] -73.7%

CC(C)c1ccc2c(N)c(C(=O)Nc3ccc(C(F)(F)F)cn3)sc2n1
inactive: [1] 63.8% | [2] 33.1% | [3] 63% | [5] 74.5% | [6] 91.8% | [7] 34.3% | [8] 88% | [9] 60% | [10] 50.5%

C=Cn1cc(C(=O)O)c(=O)c2cc(F)c(N3CCN(c4nccc(-c5nccs5)n4)CC3)cc21
active: [1] -3.99% | [3] -29.2% | [5] -52.3% | [7] -26.4% | [8] -42.7% | [9] -27.3% | [10] -1.11%
inactive: [2] 11.4% | [6] 22%
